According to PubChem BioAssay (NCI):
Compounds without any hit were thinned out: in the full panel of roughly 83,000, 20% have a hit.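 Each cell line was grown in a 96-well plate and treated with one concentration of compound for 48 hours. Values below 10 were considered active.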 A number with no mark means an inactive call. Calls of active or inactive are those of the source.

Assays:
Test in all cases: NCI-60 one-dose screen, 48 h (100 = growth as untreated, 0 = no growth, -100 = all killed)
Details in all cases: 10 µM unless noted
NCI-H23 lung = system: NCI-H23 lung
NCI-H226 lung = system: NCI-H226 lung
NCI-H322M lung = system: NCI-H322M lung
HOP-62 NSCLC = system: HOP-62 NSCLC
NCI-H460 lung = system: NCI-H460 lung
HOP-92 NSCLC = system: HOP-92 NSCLC
NCI-H522 lung = system: NCI-H522 lung
A549/ATCC NSCLC = system: A549/ATCC NSCLC
786-0 renal = system: 786-0 renal
COLO 205 colon = system: COLO 205 colon
DU-145 prostate = system: DU-145 prostate
K-562 leukemia = system: K-562 leukemia
MALME-3M melanoma = system: MALME-3M melanoma
MDA-MB-231 breast = system: MDA-MB-231 breast
RXF 393 renal = system: RXF 393 renal
SF-268 CNS = system: SF-268 CNS
SF-295 CNS = system: SF-295 CNS
SF-539 CNS = system: SF-539 CNS
UACC-257 melanoma = system: UACC-257 melanoma
M14 melanoma = system: M14 melanoma

SMILES	growth (NCI-H23 lung)	growth (NCI-H226 lung)	growth (NCI-H322M lung)	growth (HOP-62 NSCLC)	growth (NCI-H460 lung)	growth (HOP-92 NSCLC)	growth (NCI-H522 lung)	growth (A549/ATCC NSCLC)	growth (786-0 renal)	growth (COLO 205 colon)	growth (DU-145 prostate) [%]	growth (K-562 leukemia)	growth (MALME-3M melanoma)	growth (MDA-MB-231 breast)	growth (RXF 393 renal)	growth (SF-268 CNS)	growth (SF-295 CNS)	growth (SF-539 CNS)	growth (UACC-257 melanoma)	growth (M14 melanoma)
N#Cc1c(Nc2ccc(F)cc2)n[nH]c1-c1cccs1	85.2%	88.9%	102%	110%	107%	87.5%	97.1%	115%	98.3%	128%	113	99.2%	108%	89.5%	112%	98%	97.7%	98.8%	120%	104%
CC1(C)O[C@H]2OC3CCC(=O)CC3(O)[C@H]2O1 (stereo not given in full)	99.2%	102%	101%	95.8%	101%	79.8%	92.4%	95.9%	99.5%	105%	107	94.8%	104%	113%	104%	99.3%	110%	105%	96.5%	99.9%
O=C(/C=C/C12c3ccccc3C(c3ccccc31)C1C(=O)NC(=O)C12)c1ccccn1 (stereo not given)	-8.66% (active)	48.5%	-4.26% (active)	-22.7% (active)	-18.5% (active)	-12.4% (active)	7.45% (active)	6.07% (active)	1.59% (active)	-50.5% (active)	15.3	8.81% (active)	19.1%	16.4%	-46.3% (active)	24.1%	16%	-7.59% (active)	33.8%	-15.4% (active)
Cc1c(N2CN3C[C@H](C)N4CN(c5c(C)n(C)n(-c6ccccc6)c5=O)CN5C[C@@H](C)N(C2)C3C54)c(=O)n(-c2ccccc2)n1C (stereo not given in full)	95.1%	101%	103%	103%	101%	90.8%	98.9%	106%	102%	109%	112	17.9%	104%	117%	101%	100%	99.3%	91.2%	105%	99.8%
Nc1c(C(=O)O)cc(Cl)cc1[N+](=O)[O-]	90.6%	96.4%	103%	89.7%	108%	58.7%	98.4%	97.6%	96.1%	115%	108	95.2%	105%	91.3%	88.9%	98%	109%	99.7%	96.8%	96.8%
CNC(=O)c1cc(Oc2ccc3nc(NC(=O)Nc4ccc(Cl)c(Cl)c4)sc3c2)ccn1	28.9%	23.1%	63.7%	14.7%	30.8%	64.4%	48.4%	10.9%	40.5%	80.8%	35.3	62.5%	-5.7% (active)	39.5%	88.6%	11.9%	-0.659% (active)	22.5%	74.7%	1.23% (active)
CN1CCN(Cc2ccc(NC(=O)c3cncc(C#Cc4cncc5[nH]ncc45)c3)cc2C(F)(F)F)CC1	7.77% (active)	-43.3% (active)	13.7%	7.14% (active)	3.22% (active)	-22.9% (active)	23.2%	13.1%	20.6%	1.42% (active)	20.2	-5.05% (active)	-65.7% (active)	-88.2% (active)	-4.93% (active)	2.23% (active)	29%	-56.8% (active)	6.82% (active)	-57.6% (active)
Cc1ccc2[nH]c(=O)c3c(c2c1)OC(N)=C(C#N)C31C(=O)c2cccc3cccc1c23 (stereo not given)	103%	91.1%	100%	98.2%	101%	104%	89.3%	103%	100%	103%	101	87.8%	99.2%	87.4%	97%	94.6%	104%	95.9%	108%	98.2%
CCOC(=O)NN1CC(O)=C(c2nc(-c3ccc(Br)cc3)cs2)C1=N	101%	105%	112%	106%	111%	97.3%	92.1%	88.1%	111%	112%	105	78.4%	112%	104%	82.9%	108%	90.9%	96.7%	96.4%	156%
S=c1[nH]c2cc(Cl)ccc2o1	104%	104%	107%	102%	100%	82.6%	102%	118%	92.7%	110%	102	90.7%	102%	89%	104%	105%	99.2%	106%	113%	94.3%
Cc1[nH]c(C(=O)Nc2cccc(OC3CCNCC3)c2)c(Cl)c1Cl	75.3%	91.4%	84.8%	86.9%	77%	22.9%	99.2%	68.6%	63.8%	-35.3% (active)	88	0.0646% (active)	27.2%	50.7%	40.9%	74.5%	58.7%	71.5%	17.7%	-12.4% (active)
COc1ccc(Cn2cc(C(=O)N=Nc3c(O)[nH]c4c(Cl)cccc34)nn2)cc1	99.3%	102%	101%	110%	99.7%	105%	84%	102%	106%	114%	105	89.2%	99.7%	98.5%	109%	94.7%	109%	108%	92.9%	106%
N=C(N)SCc1cccc2c(CSC(=N)N)cccc12	99.2%	87.9%	90.7%	95.1%	103%	83.8%	104%	96.6%	99.3%	108%	107	103%	102%	98.6%	113%	97.2%	113%	100%	95.9%	105%
CN1C(=O)/C(=C/c2ccc(C(=O)Nc3ncc(Cc4ccc(F)cc4)s3)cc2)SC1=S	62.1%	65.3%	52%	44.9%	20.2%	44.2%	39%	46.8%	51.9%	72.3%	38.8	44.7%	47.1%	56.2%	36.8%	49.1%	24.3%	38.4%	65.6%	19.6%
Cc1ccc(/C=C/C(=O)c2ccc(NC(=O)CSc3nc4c([nH]3)c(=O)n(C)c(=O)n4C)cc2)c(C)c1	57.9%	47.2%	71.3%	20.4%	24.5%	-35.2% (active)	32.5%	33.6%	36%	84.8%	40.1	55.9%	58.7%	5.32% (active)	-3.94% (active)	46.2%	47.6%	55.1%	62%	56.8%
CS(=O)(=O)Nc1cncc(-c2ccc3ncnc(Nc4ccc(F)c(Cl)c4)c3c2)c1	33.1%	55.7%	10.5%	40.1%	61.9%	-4.23% (active)	8.87% (active)	43.1%	62%	32.5%	36.5	35.3%	44.1%	54.6%	24.9%	41.5%	44.5%	32.5%	35.2%	52.5%
